Measured values taken from paper PMC7862700, “An all-to-all approach to the identification of sequence-specific readers for epigenetic DNA modifications on cytosine”.

Legend:
Assay in all cases: DAPPL (digital affinity profiling via proximity ligation, sequencing); 10 mM Tris-HCl pH 7.5, 50 mM NaCl, 1 mM DTT, 4% glycerol, room temperature, 30 min; GST-TFs on glutathione beads, 16-mer random dsDNA library, 0.1% formaldehyde crosslink after washing; high values mean tight binding
Conditions in all cases: protein: recombinant; tags: N-terminal GST; dsDNA, one strand shown
[1] = target: T1, FLI1 (Homo sapiens, UniProt Q01543 1-452)
T1 sequence: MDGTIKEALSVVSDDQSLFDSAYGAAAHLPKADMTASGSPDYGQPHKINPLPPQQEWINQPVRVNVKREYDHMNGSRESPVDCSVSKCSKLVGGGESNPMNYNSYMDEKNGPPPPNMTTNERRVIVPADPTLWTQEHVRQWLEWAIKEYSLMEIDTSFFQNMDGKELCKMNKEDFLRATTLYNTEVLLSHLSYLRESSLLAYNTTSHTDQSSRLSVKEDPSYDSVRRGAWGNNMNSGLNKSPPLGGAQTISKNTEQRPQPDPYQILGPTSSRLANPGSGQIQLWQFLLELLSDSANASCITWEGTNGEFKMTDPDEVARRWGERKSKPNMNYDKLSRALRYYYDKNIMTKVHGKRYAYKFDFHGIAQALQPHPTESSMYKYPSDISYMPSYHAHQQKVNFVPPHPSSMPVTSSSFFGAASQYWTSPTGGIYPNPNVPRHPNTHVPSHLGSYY
Outline: (§1)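 Human transcription factors fused to GST were expressed in yeast, captured on glutathione beads, given DNA barcodes and pooled with a GST-only negative control. Pools were incubated with 200 nmole of a 16-mer random double-stranded DNA library in Tris/NaCl/DTT/glycerol buffer at room temperature for 30 min. They were then washed, crosslinked with 0.1% formaldehyde, proximity-ligated (BsaI/T4 ligase, 1 h, 37 °C), PCR-amplified and sequenced on an Illumina NextSeq500. Binding signal is each 6-mer's read frequency for a factor divided by its frequency for the GST control.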

[2] = target: T2, ELK1 (Homo sapiens, UniProt P19419 1-428)
T2 sequence: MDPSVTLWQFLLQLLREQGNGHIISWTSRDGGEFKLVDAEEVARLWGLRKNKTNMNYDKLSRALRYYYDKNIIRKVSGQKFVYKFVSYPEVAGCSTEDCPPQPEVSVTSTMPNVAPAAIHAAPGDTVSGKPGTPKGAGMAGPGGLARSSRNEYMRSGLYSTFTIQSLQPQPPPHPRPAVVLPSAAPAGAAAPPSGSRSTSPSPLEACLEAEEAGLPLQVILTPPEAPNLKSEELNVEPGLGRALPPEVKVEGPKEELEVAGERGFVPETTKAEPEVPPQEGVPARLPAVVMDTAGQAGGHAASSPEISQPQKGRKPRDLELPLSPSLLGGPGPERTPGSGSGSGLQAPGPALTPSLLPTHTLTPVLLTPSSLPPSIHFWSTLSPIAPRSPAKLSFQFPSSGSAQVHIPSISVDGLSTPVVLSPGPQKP
Outline: as §1

[3] = target: T3, GABPA (Homo sapiens, UniProt Q06546 1-454)
T3 sequence: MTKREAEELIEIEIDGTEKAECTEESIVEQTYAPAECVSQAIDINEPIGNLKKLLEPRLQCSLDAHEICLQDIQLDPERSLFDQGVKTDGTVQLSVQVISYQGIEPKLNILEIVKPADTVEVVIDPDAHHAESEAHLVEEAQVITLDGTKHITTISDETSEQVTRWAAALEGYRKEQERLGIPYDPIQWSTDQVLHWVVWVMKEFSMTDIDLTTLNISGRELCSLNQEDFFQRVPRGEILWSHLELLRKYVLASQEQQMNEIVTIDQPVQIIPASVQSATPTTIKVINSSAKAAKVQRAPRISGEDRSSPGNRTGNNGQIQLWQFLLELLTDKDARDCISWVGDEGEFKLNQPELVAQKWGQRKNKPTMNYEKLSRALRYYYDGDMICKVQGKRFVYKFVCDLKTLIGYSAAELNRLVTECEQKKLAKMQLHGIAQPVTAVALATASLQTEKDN
Outline: as §1

[4] = target: ELF1 (Homo sapiens, UniProt P32519 1-619)
Sequence of ELF1 (P32519 whole entry): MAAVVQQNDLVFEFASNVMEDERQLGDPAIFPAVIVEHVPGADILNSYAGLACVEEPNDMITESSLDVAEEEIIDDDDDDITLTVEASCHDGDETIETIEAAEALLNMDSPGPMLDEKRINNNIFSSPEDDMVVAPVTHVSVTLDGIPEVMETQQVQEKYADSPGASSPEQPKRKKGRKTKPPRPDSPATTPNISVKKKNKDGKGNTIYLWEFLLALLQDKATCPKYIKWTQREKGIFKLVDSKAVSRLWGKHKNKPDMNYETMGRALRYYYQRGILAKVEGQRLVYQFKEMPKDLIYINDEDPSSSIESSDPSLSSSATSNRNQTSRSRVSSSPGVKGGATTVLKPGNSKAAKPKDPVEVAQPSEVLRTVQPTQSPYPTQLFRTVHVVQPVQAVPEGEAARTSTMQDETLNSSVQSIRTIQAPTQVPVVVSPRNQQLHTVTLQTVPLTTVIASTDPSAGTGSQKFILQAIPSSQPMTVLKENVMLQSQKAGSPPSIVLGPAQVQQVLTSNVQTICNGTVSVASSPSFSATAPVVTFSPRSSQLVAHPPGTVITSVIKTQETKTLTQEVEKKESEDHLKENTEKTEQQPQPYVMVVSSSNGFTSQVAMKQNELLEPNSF
Outline: as §1

[5] = target: T4, SPIC (Homo sapiens, UniProt Q8N5J4 1-248)
T4 sequence: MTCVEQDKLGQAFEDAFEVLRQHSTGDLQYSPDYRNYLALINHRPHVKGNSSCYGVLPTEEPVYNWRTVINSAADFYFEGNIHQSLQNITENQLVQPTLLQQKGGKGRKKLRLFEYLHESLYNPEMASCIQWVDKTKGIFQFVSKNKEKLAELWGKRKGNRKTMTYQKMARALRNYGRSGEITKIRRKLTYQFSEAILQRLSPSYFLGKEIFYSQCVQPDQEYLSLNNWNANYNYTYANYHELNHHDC
Outline: as §1

[6] = target: ELF4 (Homo sapiens, UniProt Q99607 1-663)
Sequence of ELF4 (Q99607 whole entry): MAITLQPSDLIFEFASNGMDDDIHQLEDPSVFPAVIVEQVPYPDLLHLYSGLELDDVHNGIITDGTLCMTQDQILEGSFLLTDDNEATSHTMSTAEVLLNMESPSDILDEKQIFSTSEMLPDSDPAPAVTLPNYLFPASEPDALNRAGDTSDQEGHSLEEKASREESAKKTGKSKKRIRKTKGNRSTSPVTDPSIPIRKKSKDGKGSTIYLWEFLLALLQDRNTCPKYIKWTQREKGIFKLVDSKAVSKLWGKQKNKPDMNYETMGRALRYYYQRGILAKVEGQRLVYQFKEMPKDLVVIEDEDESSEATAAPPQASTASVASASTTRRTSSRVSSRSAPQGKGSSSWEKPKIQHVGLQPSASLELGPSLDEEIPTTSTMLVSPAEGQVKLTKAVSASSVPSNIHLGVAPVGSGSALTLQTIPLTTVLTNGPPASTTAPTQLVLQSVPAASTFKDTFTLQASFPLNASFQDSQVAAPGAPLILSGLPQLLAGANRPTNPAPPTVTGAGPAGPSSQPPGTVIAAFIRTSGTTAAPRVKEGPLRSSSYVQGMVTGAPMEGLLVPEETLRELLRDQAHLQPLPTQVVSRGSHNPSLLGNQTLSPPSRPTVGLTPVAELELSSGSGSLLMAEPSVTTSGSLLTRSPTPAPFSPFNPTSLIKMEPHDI
Outline: as §1

[7] = target: T5, ELK4 (Homo sapiens, UniProt P28324-2 1-405)
T5 sequence: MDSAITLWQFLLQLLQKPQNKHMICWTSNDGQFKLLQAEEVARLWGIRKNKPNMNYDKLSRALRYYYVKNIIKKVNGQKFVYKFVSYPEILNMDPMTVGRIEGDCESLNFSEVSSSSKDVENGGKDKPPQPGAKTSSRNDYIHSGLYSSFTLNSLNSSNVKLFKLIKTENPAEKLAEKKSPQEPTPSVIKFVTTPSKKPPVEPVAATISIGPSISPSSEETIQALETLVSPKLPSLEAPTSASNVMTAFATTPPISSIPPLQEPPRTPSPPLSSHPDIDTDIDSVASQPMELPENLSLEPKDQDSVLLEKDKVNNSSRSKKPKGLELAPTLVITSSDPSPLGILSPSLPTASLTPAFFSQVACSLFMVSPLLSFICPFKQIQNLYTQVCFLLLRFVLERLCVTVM
Outline: as §1

[8] = target: T6, ETV2 (Homo sapiens, UniProt O00321 1-342)
T6 sequence: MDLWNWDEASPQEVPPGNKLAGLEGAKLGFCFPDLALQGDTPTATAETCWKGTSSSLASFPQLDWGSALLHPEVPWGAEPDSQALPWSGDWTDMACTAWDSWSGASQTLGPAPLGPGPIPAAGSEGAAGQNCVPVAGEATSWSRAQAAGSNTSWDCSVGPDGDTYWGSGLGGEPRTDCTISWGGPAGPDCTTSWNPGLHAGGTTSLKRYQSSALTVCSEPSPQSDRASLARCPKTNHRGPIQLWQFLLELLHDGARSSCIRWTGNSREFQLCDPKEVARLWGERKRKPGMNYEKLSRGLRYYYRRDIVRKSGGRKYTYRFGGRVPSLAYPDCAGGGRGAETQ
Outline: as §1

[9] = target: T7, ELF3 (Homo sapiens, UniProt P78545 1-371)
T7 sequence: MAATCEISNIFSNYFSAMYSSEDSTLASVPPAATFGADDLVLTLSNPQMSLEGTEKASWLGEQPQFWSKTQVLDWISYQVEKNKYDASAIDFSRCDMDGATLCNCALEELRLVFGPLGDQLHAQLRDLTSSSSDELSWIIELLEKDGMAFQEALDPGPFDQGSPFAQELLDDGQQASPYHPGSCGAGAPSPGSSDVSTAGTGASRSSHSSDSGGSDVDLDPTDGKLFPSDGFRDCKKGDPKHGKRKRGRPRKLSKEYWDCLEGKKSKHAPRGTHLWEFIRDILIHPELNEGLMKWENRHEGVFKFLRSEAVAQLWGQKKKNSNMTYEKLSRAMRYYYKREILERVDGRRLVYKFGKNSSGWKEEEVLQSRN
Outline: as §1

[10] = target: ETV1 (Homo sapiens, UniProt P50549 1-477)
Sequence of ETV1 (P50549 whole entry): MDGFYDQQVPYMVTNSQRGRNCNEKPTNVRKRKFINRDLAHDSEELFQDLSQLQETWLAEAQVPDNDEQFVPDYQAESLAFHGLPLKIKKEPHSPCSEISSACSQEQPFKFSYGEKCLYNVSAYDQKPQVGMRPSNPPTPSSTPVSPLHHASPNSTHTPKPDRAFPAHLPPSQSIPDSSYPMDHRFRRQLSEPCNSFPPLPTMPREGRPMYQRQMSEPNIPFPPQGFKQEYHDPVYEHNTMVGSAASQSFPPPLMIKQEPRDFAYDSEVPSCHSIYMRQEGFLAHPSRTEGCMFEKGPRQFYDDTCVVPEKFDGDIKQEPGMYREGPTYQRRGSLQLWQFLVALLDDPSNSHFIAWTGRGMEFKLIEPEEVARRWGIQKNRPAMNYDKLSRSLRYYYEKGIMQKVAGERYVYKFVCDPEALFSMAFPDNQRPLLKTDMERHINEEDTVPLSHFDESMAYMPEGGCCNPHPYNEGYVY
Outline: as §1

[11] = target: T8, ERF (Homo sapiens, UniProt P50548 1-548)
T8 sequence: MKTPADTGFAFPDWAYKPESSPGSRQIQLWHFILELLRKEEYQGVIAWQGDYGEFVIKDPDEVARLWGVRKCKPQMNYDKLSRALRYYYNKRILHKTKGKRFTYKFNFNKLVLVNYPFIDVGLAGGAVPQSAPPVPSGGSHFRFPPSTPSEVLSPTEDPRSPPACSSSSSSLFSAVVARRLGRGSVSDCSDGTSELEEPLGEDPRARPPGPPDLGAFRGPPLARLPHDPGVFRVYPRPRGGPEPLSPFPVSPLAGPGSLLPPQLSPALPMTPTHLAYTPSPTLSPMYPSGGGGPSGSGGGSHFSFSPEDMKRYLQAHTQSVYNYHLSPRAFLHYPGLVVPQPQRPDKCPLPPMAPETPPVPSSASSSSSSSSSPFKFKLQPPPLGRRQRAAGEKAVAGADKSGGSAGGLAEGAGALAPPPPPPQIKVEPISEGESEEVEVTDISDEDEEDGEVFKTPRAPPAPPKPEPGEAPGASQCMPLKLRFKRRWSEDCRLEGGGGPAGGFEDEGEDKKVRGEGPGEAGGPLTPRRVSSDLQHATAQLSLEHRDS
Outline: as §1

[12] = target: T9, ETV7 (Homo sapiens, UniProt Q9Y603 1-341)
T9 sequence: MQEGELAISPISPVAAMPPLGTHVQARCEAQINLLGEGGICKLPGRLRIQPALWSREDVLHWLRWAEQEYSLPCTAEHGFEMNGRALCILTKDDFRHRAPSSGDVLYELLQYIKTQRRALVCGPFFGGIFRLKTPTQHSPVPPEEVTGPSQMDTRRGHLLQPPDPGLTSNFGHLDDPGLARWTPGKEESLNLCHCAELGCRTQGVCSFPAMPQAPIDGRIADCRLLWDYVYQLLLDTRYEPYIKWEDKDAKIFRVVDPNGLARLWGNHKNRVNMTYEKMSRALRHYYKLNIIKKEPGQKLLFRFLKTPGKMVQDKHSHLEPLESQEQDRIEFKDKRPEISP
Outline: as §1

[13] = target: T10, ETV3 (Homo sapiens, UniProt P41162-2 1-143)
T10 sequence: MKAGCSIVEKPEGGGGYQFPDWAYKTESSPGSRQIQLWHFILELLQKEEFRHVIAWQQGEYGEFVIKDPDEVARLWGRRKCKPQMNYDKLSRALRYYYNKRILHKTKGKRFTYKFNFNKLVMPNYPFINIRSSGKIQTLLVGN
Outline: as §1

In the case of ACTTGA, the binding signal [1] is reported as 1.1 fold enrichment (6-mer frequency, TF over GST control), the binding signal [2] is reported as 1.1 fold enrichment (6-mer frequency, TF over GST control) and the binding signal [3] is reported as 1 fold enrichment (6-mer frequency, TF over GST control). The binding signal [4] was 1.02 fold enrichment (6-mer frequency, TF over GST control), the binding signal [5] was 1 fold enrichment (6-mer frequency, TF over GST control) and the binding signal [6] was 1.07 fold enrichment (6-mer frequency, TF over GST control). The binding signal [7] was 1.14 fold enrichment (6-mer frequency, TF over GST control), the binding signal [8] was 1.13 fold enrichment (6-mer frequency, TF over GST control) and the binding signal [9] was 1.04 fold enrichment (6-mer frequency, TF over GST control). For the same sequence, the binding signal [10] was 1.07 fold enrichment (6-mer frequency, TF over GST control), the binding signal [11] was 1.01 fold enrichment (6-mer frequency, TF over GST control) and the binding signal [12] was 1.08 fold enrichment (6-mer frequency, TF over GST control). The binding signal [13] was 1.07 fold enrichment (6-mer frequency, TF over GST control).
